Reference: PubChem BioAssay (NCATS)
Results filed as inconclusive are left out. Activity calls are given as the source filed them. Calls follow the shape of the dose curve; as a rule, active = well fitted curve in the direction sought with a large enough effect; inconclusive = small, poorly fitted or top-dose-only effect, or another doubt; inactive = no such curve, though single readings can be large; an effect the other way counts as inactive or inconclusive.

Assays:
[1] = Confirmation and Secondary Assay for Modulators of Hemoglobin Beta Chain Splicing at IVS2 654 locus (AID 910); conditions: HeLa EGFP-654 splicing reporter, GFP fluorescence, 48 h; series mostly up to 38.3 µM;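 also: per-well total GFP intensity by laser scanning cytometry after 2-day treatment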
In short: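 HeLa cells stably carrying EGFP interrupted by mutant beta-globin IVS2-654 intron (CMV-driven) were treated with compound for 2 days at 37C; corrected splicing was scored as total peak GFP intensity per well (488 nm excitation, 500-520 nm emission).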

[2] = Confirmation and Secondary Assay for Modulators of Hemoglobin Beta Chain Splicing at IVS2 705 locus (AID 930); conditions: HeLa EGFP-705 splicing reporter, GFP fluorescence, 48 h; series mostly up to 38.3 µM;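 also: HeLa cells stably expressing the EGFP-705 splicing reporter; GFP fluorescence per well restored by corrected splicing of the IVS2-705 intron in EGFP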
In short: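 Secondary splice-site specificity test uses HeLa expressing CMV-driven EGFP interrupted by IVS2-705; cells were treated 2 days at 37C with 500 nM antisense PNA as positive control.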

DFO2036 = test: qHTS profiling for inhibitors of Plasmodium falciparum proliferation (AID 504749); also: nearly all actives have a fitted effect of over 60% in size; conditions: P. falciparum in erythrocytes, SYBR Green DNA, 72 h; series mostly up to 28.7 µM
In short: (§1)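 Parasite proliferation within erythrocytes, 72 h exposure. Endpoint: SYBR Green I fluorescence after overnight lysis at room temperature. Controls: 0.29 uM artemisinin, DMSO.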

DIV14 = test: as above; conditions: P. falciparum in erythrocytes, SYBR Green DNA, 72 h; series mostly up to 28.7 µM
In short: as §1

DIV17 = test: as above; conditions: P. falciparum in erythrocytes, SYBR Green DNA, 72 h; series mostly up to 28.7 µM
In short: as §1

DIV30 = test: as above; conditions: P. falciparum in erythrocytes, SYBR Green DNA, 72 h; series mostly up to 28.7 µM
In short: as §1

Dd2 = test: as above; conditions: P. falciparum in erythrocytes, SYBR Green DNA, 72 h; series mostly up to 28.7 µM
In short: as §1

ECU = test: as above; conditions: P. falciparum in erythrocytes, SYBR Green DNA, 72 h; series mostly up to 28.7 µM
In short: as §1

FAB9 = test: as above; conditions: P. falciparum in erythrocytes, SYBR Green DNA, 72 h; series mostly up to 28.7 µM
In short: as §1

HB3 = test: as above; conditions: P. falciparum in erythrocytes, SYBR Green DNA, 72 h; series mostly up to 28.7 µM
In short: as §1

JCK = test: as above; conditions: P. falciparum in erythrocytes, SYBR Green DNA, 72 h; series mostly up to 28.7 µM
In short: as §1

N140 = test: as above; conditions: P. falciparum in erythrocytes, SYBR Green DNA, 72 h; series mostly up to 28.7 µM
In short: as §1

P94_40 = test: as above; conditions: P. falciparum in erythrocytes, SYBR Green DNA, 72 h; series mostly up to 28.7 µM
In short: as §1

PAD = test: as above; conditions: P. falciparum in erythrocytes, SYBR Green DNA, 72 h; series mostly up to 28.7 µM
In short: as §1

PC15 = test: as above; conditions: P. falciparum in erythrocytes, SYBR Green DNA, 72 h; series mostly up to 28.7 µM
In short: as §1

PC26 = test: as above; conditions: P. falciparum in erythrocytes, SYBR Green DNA, 72 h; series mostly up to 28.7 µM
In short: as §1

PC49 = test: as above; conditions: P. falciparum in erythrocytes, SYBR Green DNA, 72 h; series mostly up to 28.7 µM
In short: as §1

SC27B = test: as above; conditions: P. falciparum in erythrocytes, SYBR Green DNA, 72 h; series mostly up to 28.7 µM
In short: as §1

TAB113 = test: as above; conditions: P. falciparum in erythrocytes, SYBR Green DNA, 72 h; series mostly up to 28.7 µM
In short: as §1

TAB165 = test: as above; conditions: P. falciparum in erythrocytes, SYBR Green DNA, 72 h; series mostly up to 28.7 µM
In short: as §1

Measured: Potency

CN(C)C(=O)c1ccc(-c2nc(Nc3ccc(F)cc3)c3ccccc3n2)cc1
inactive: [1] | [2]

N[C@@H](Cc1ccccc1)C(=O)O
inactive: [1] | [2] | DFO2036 | DIV14 | DIV17 | DIV30 | Dd2 | ECU | FAB9 | HB3 | JCK | N140 | P94_40 | PAD | PC15 | PC26 | PC49 | SC27B | TAB113 | TAB165

C[C@]12CC[C@H]3c4ccc(O)cc4CC[C@@H]3[C@H]1CC[C@@H]2OP(=O)(O)O
inactive: DFO2036 | DIV14 | DIV17 | DIV30 | Dd2 | ECU | FAB9 | HB3 | JCK | N140 | P94_40 | PAD | PC15 | PC26 | PC49 | SC27B | TAB113 | TAB165

CC1(C)[C@@H]2CC[C@]1(C)[C@@H](OC(=O)CSC#N)C2
inactive: DFO2036 | DIV14 | DIV17 | DIV30 | Dd2 | ECU | FAB9 | HB3 | JCK | N140 | P94_40 | PAD | PC15 | PC26 | PC49 | SC27B | TAB113 | TAB165

COc1cccc2c1C(=O)c1c(O)c3c(c(O)c1C2=O)C[C@](O)(C(=O)CO)C[C@@H]3O[C@H]1C[C@H](N)[C@@H](O)[C@H](C)O1
inactive: DFO2036 | DIV14 | DIV17 | DIV30 | Dd2 | ECU | FAB9 | HB3 | JCK | N140 | P94_40 | PAD | PC15 | PC26 | PC49 | SC27B | TAB113 | TAB165

CNc1ncncc1-c1ccc(C(=O)N(C)C)cc1
inactive: [1] | [2]
